Experimental data reported in PubChem BioAssay (NCATS).
Values joined by “and” are separate entries in the source; they are usually repeats but may differ in a detail not shown here. Equal entries are not always repeated. Results filed as inconclusive are left out. Active and inactive are the calls of the source. The call rests on the fitted dose curve; in most records, active means well fitted curve in the direction sought with a large enough effect; inconclusive means small, poorly fitted or top-dose-only effect, or another doubt; inactive means no such curve, though single readings can be large; an effect the other way counts as inactive or inconclusive.

Key:
[1] = molecular target: Glutathione peroxidase 1 (Homo sapiens) (UniProt P07203); experiment: Primary qHTS Assay for Inhibitors of Recombinant Selenoprotein Glutathione Peroxidase 1 (GPX1) (AID 1845191); settings: recombinant GPX1, GR-coupled NADPH fluorescence, 15 min; series mostly up to 48.8 µM; further: nearly all actives have a fitted effect of over 65% in size; further: potency means the concentration at half of the fitted maximal effect; on activity, negative = inhibition: on the % scale 0 is the no-effect control and ±100 the full control effect
Glutathione peroxidase 1 (Homo sapiens), sequence (P07203 whole entry, looked up): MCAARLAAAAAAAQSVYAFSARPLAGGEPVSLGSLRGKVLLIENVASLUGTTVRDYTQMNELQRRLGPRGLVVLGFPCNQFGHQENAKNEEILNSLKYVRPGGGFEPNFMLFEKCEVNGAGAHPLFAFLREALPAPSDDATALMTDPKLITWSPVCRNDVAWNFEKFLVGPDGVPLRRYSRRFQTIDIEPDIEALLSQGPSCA
Summary of the method: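 10 nM GPX1 + cpd, 30 min RT; start w/ 1 mM GSH, 0.5 mM cumene hydroperoxide, 0.5 mM NADPH, 100 nM GR, 0.01% BSA; buffer 50 mM Tris-HCl pH 7.5, 2 mM EDTA, 150 mM NaCl; Fl 340/450, 0 & 15 min.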

[2] = molecular target: Phospholipid hydroperoxide glutathione peroxidase GPX4 (Homo sapiens) (UniProt P36969); experiment: Primary qHTS Assay for Inhibitors of Recombinant Selenoprotein Glutathione Peroxidase 4 (GPX4) (AID 1845192); settings: recombinant GPX4, GR-coupled NADPH fluorescence, 15 min; series mostly up to 50 µM; further: nearly all actives have a fitted effect of over 65% in size; further: potency means the concentration at half of the fitted maximal effect; on activity change, negative = inhibition: on the % scale 0 is the no-effect control and ±100 the full control effect
Phospholipid hydroperoxide glutathione peroxidase GPX4 (Homo sapiens), sequence (P36969 whole entry, looked up): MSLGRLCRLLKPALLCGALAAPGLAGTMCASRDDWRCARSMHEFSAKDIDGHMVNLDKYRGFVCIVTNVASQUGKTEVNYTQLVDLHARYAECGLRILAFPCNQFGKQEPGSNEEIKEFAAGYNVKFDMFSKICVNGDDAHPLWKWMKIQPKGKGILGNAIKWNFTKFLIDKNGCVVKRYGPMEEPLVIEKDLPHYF
Summary of the method: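 NADPH consumption, followed by fluorescence at 340/450 nm between 0 and 15 min, reports GPX4 activity via coupled glutathione reductase (100 nM). Enzyme 200 nM was pre-exposed to compound 30 min; 0.5 mM cumene hydroperoxide and 1 mM GSH served as substrates.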

[3] = molecular target: Luciferin 4-monooxygenase (Photinus pyralis) (UniProt P08659); experiment: Primary firefly luciferase (FLuc) qHTS assay for identification of artifact compounds. (AID 1845220); settings: purified firefly luciferase, luminescence, 5 min; series mostly up to 54.1 µM; further: nearly all actives have a fitted effect of over 60% in size;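 on activity change, negative = inhibition: plate controls were DMSO vehicle for no effect and no enzyme for full effect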
Summary of the method: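 FLuc 10 nM; luciferin 10 uM; ATP 10 uM; Tris-acetate pH 7.6, Mg-acetate 10 mM; 15 min RT preincubation; 5 min reaction; luminescence.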

[4] = Primary fluorescence-based thiol-reactive (MSTI) qHTS assay for identification of artifact compounds. (AID 1845221); settings: MSTI thiol-reactivity probe, 1 h; series mostly up to 53.8 µM; further: nearly all actives have a fitted effect of over 65% in size; further: potency means the concentration at half of the fitted maximal effect;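 on activity change, negative = thiol reactive: thiol-reactive compounds lower the probe fluorescence signal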
Summary of the method: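 Thiol-reactive compounds detected by quenching of 4 uM MSTI fluorescence (525/598 nm) after 1 h room-temperature dark incubation in PBS pH 7.4, 2% DMSO. qHTS titration; percent inhibition Hill-fitted against Acetyl-MSTI/MSTI controls.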

[5] = test system: Nanoluciferase (engineered Oplophorus gracilirostris luciferase); experiment: Primary Nanoluciferase (NLuc) qHTS assay for identification of artifact compounds. (AID 1845222); settings: NLuc-conditioned medium, Nano-Glo luminescence, 5 min; series mostly up to 54.1 µM;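 further: NLuc secreted into diluted conditioned medium of S16 cells; 0% = DMSO and -100% = no enzyme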
Summary of the method: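 NLuc from S16 cell medium (1:55) plus test compounds, 15 min, room temperature. Luminescence after Nano-Glo (1:100) addition, 5 min.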

[6] = Primary redox qHTS assay for identification of artifact compounds. (AID 1845223); settings: Amplex Red/HRP redox cycling with DTT, fluorescence; series mostly up to 53.8 µM;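 further: 0% = DMSO and 100% = reference compound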
Summary of the method: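 Amplex Red (25 uM) and HRP (250 mU/mL) in HBSS, with compounds for 15 min, then 250 uM DTT for 30 min, room temperature, dark. Fluorescence 525/598 nm read; normalized to DMSO and 10 uM DA3003; Hill fit.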

Fc1ccc2c(CCNCc3cccc(OCC(F)(F)C(F)F)c3)c[nH]c2c1
inactive: Potency [1] | Potency [2] | Potency [3] | Potency [4] | Potency [5] | Potency [6]

C=C1C(=O)O[C@@H]2/C=C(\CO)CC/C=C(\CO)[C@H](OC(C)=O)C(OC(=O)C(C)CC)C12 (stereo not given in full)
inactive: Potency [1] | Potency [2] | Potency [3] | Potency [4] | Potency [5] | Potency [6]

C=C1C(=O)OC2/C=C(\C)CC3C=C(CC/C=C(\C)CCC12)C(=O)O3 (stereo not given)
inactive: Potency [1] | Potency [2] | Potency [3] | Potency [4] | Potency [5] | Potency [6]

C=CC(=O)Nc1ccc2ncnc(Nc3cccc(Br)c3)c2c1
inactive: Potency [1] | Potency [2] | Potency [3] | Potency [4] | Potency [5] | Potency [6]

C=C[C@H](/C=C\c1ccc(O)cc1)c1ccc(O)cc1
inactive: Potency [1] | Potency [2] | Potency [3] | Potency [4] | Potency [5] | Potency [6]

CC(C)(CNC(=O)c1cccc(-c2noc(C(F)(F)F)n2)c1)c1coc(-c2ccccc2)n1
inactive: Potency [1] | Potency [2] | Potency [3] | Potency [4] | Potency [5] | Potency [6]

O=C(c1c(F)ccc(NS(=O)(=O)N2CC[C@@H](F)C2)c1F)c1c[nH]c2ncc(-c3cnc(C4CC4)nc3)cc12
inactive: Potency [1] | Potency [2] | Potency [3] | Potency [4] | Potency [5] | Potency [6]

C=CC(C)(C)c1[nH]c2ccccc2c1C[C@@H]1NC(=O)[C@H](C)NC1=O
inactive: Potency [1] | Potency [2] | Potency [3] | Potency [5] | Potency [6]
active: Potency [4] 5.85 µM

CC(=O)O[C@@H]1[C@H](O[C@@H]2O[C@@H](CO)[C@H](O)[C@H]2O)[C@@H](O[C@@H]2O[C@@H](C)[C@H](O[C@@H]3OC[C@@H](O)[C@H](O)[C@H]3O)[C@@H](O)[C@H]2O)[C@H](OC(=O)[C@]23CCC(C)(C)C[C@H]2C2=CCC4[C@@]5(C)CC[C@H](O[C@@H]6O[C@H](C(=O)O)[C@@H](O)[C@H](O)[C@H]6O[C@@H]6O[C@H](CO)[C@H](O)[C@H](O)[C@H]6O)[C@@](C)(C=O)C5CC[C@@]4(C)[C@]2(C)C[C@H]3O)O[C@@H]1C (stereo not given in full)
inactive: outcome [1] inactive [at 9.52 µM] | activity change, negative = inhibition [2] -0.242% [at 9.73 µM] | outcome [3] inactive [at 11.6 µM] | activity change, negative = thiol reactive [4] 435% [at 11.5 µM] | activity, negative = inhibition [5] 0% [at 11.6 µM] | redox activity (% of DA3003) [6] 9.67% [at 11.5 µM]

CC(C)=CCCC1(C)/C=C/C(OC(=O)C=C(C)C)C(C)(O)/C=C/C(=O)/C(CO)=C\C1 (stereo not given)
inactive: Potency [1] | Potency [2] | Potency [3] | Potency [4] | Potency [5] | Potency [6]

O=C(Nc1cccnc1)c1cc(-c2ccnc(F)c2)ccc1OCc1ccccc1
inactive: Potency [1] | Potency [2] | Potency [3] | Potency [4] | Potency [5] | Potency [6]

CCCC(CCC)C(=O)NCc1ccc2c(cnn2-c2ccccc2OC)c1
inactive: Potency [1] | Potency [2] | Potency [3] | Potency [4] | Potency [5] | Potency [6]

CCCSc1nc(N[C@@H]2C[C@H]2c2ccc(F)c(F)c2)c2nnn([C@@H]3C[C@H](OCCO)[C@@H](O)[C@H]3O)c2n1
inactive: Potency [1] | Potency [2] | Potency [3] | Potency [4] | Potency [5] | Potency [6]

CC(=O)OC1CC(C)C2(CCC3(CC(=O)OC3O)O2)C2(C)CCCC(C)(C)C12 (stereo not given)
inactive: Potency [1] | Potency [2] | Potency [3] | Potency [4] | Potency [5] | Potency [6]

CC(=O)[C@H]1CC[C@H]2[C@@H]3CC=C4C[C@@H](OS(=O)(=O)O)CC[C@]4(C)[C@H]3CC[C@]12C
inactive: Potency [1] | Potency [2] | Potency [3] | Potency [4] | Potency [5] | Potency [6]

COC1CC(=O)C23C(=O)NC(Cc4c[nH]c5ccccc45)C2C(C)C2(C)OC2C3/C=C/CC(C)CC1O (stereo not given)
inactive: Potency [1] | Potency [2] | Potency [3] | Potency [4] | Potency [5] | Potency [6]

CNc1cc2[nH]c(=O)n(-c3ccc(NC(=O)NS(=O)(=O)c4ccc(Cl)s4)cc3)c(=O)c2cc1F
inactive: Potency [1] | Potency [2] | Potency [3] | Potency [4] | Potency [5] | Potency [6]

CCn1c(=O)n([C@H]2CCCN(c3nccc(-c4cc5ccccc5o4)n3)C2)c2ccccc21
inactive: Potency [1] | Potency [2] | Potency [3] | Potency [4] | Potency [5] | Potency [6]

CC1(C)CN(C(=O)c2ccc(-c3cccc4nc(NC(=O)C5CC5)nn34)cc2)C1
inactive: Potency [1] | Potency [2] | Potency [3] | Potency [4] | Potency [5] | Potency [6]

O=C(c1cc(Cc2n[nH]c(=O)c3ccccc23)ccc1F)N1CCCNCC1
inactive: Potency [1] | Potency [2] | Potency [3] | Potency [4] | Potency [5] | Potency [6]

O=C(Nc1ccc(C(O)(C(F)(F)F)C(F)(F)F)cc1)c1ccc(C(F)(F)F)cc1
inactive: Potency [1] | Potency [2] | Potency [3] | Potency [4] | Potency [5] | Potency [6]

CCn1nc(C2CCN(C(=O)CCO)CC2)nc1-c1cnc(N)c(-c2nnc(C(C)(C)C)o2)n1
inactive: Potency [3] | Potency [4] | Potency [5] | Potency [6]
active: Potency [1] 20.2 µM and 20.5 µM | Potency [2] 14.3 µM

N#Cc1cc(CN2CCC(Nc3ncnc4sc(Cl)cc34)CC2)ccc1F
inactive: Potency [1] | Potency [2] | Potency [3] | Potency [4] | Potency [5] | Potency [6]

O=C(Nc1ccc2[nH]c(=O)oc2c1)C(=O)N1CCC(Cc2ccc(F)cc2)CC1
inactive: Potency [1] | Potency [2] | Potency [3] | Potency [4] | Potency [5] | Potency [6]

O=C(NCCCCN1CCN(c2cccc(Cl)c2Cl)CC1)c1cc2ccccc2s1
inactive: Potency [1] | Potency [2] | Potency [3] | Potency [4] | Potency [5] | Potency [6]

C[C@@]12C(=O)N(c3ccc(C(=O)Nc4cccc5cccnc45)cc3)C(=O)[C@@H]1[C@@H]1C=C[C@H]2C1
inactive: Potency [1] | Potency [2] | Potency [3] | Potency [4] | Potency [5] | Potency [6]

C=C1C(=O)O[C@@H]2C[C@H](C)C3=CC(=O)[C@H](O)[C@@]3(C)C[C@H]12
active: Potency [4] 11.9 µM
inactive: Potency [1] | Potency [2] | Potency [3] | Potency [5] | Potency [6]

CC1(C=O)CCCC2(C)C1CCC13CC(CO)C(CCC12)C3 (stereo not given)
inactive: Potency [1] | Potency [2] | Potency [3] | Potency [4] | Potency [5] | Potency [6]

C=C1C(=O)OC2C3=C(C)C(=O)CC3C(C)CC(O)C12 (stereo not given)
inactive: Potency [1] | Potency [2] | Potency [3] | Potency [5] | Potency [6]
active: Potency [4] 11.9 µM

O=C(Nc1ccccc1)N1CCN(c2nc(-c3ccccc3)ns2)CC1
inactive: Potency [1] | Potency [2] | Potency [3] | Potency [4] | Potency [5] | Potency [6]
